The record followed here is PubChem BioAssay (NCATS).

Inconclusive results are not listed. Some of the results follow. Active and inactive are the calls of the source. Unless noted, the call rests on the fitted dose curve; in most records, active means well fitted curve in the direction sought with a large enough effect; inconclusive means small, poorly fitted or top-dose-only effect, or another doubt; inactive means no such curve, though single readings can be large; an effect the other way counts as inactive or inconclusive.

For assay [1], the target named is Cytochrome P450 2D6 (Homo sapiens) (UniProt P10635). Briefly: Cytochrome P450 family 2 subfamily D member 6 (CYP2D6) small molecule antagonists: luciferase biochemical (cell-free) qHTS assay (AID 1645840; active means well fitted curve in the direction sought with a large enough effect in the repeat runs; an effect the other way counts as inactive or inconclusive; further: nearly all actives have a fitted effect of over 55% in size; further: potency means the concentration at half of the fitted maximal effect; on activity change, negative = inhibition: on the % scale 0 is the no-effect control and ±100 the full control effect). An outline of the steps: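 P450-Glo CYP2D6 system: proluciferin substrate converted by enzyme to luciferin, read by luminescence proportional to activity. Enzyme-substrate mix with compound 10 min at room temperature, then NADPH regeneration 1 h before detection reagent.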
For orientation: qHTS replaces the single test concentration by a dilution series.

Assay [2] addresses Cytochrome P450 2C9 (Homo sapiens) (UniProt P11712). Briefly: Cytochrome P450 family 2 subfamily C member 9 (CYP2C9) small molecule antagonists: luciferase biochemical (cell-free) qHTS assay (AID 1645842; active means well fitted curve in the direction sought with a large enough effect in the repeat runs; an effect the other way counts as inactive or inconclusive; further: potency means the concentration at half of the fitted maximal effect; nearly all actives have a fitted effect of over 55% in size). An outline of the steps: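 P450-Glo CYP2C9 system: proluciferin substrate with enzyme in mix containing 0.4% BSA, 10 min at room temperature, then NADPH regeneration solution added and incubated 1 h at 37C. Detection reagent stopped reaction; luminescence read after 20 min as RLU.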

Assay [3] is described as follows: Stat Signaling Pathway (AID 446; active means well fitted curve in either direction with a large enough effect, not every such curve was filed as active;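 further: ME-180 cervical cancer cells given 40 pM IL-6 alongside compound; SIE-controlled beta-lactamase reporter measured as 460/530 nm FRET emission ratio; on the % scale 0 is the no-effect control and ±100 the full control effect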). An outline of the steps:
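FRET read-out (405 nm excitation, 460/530 nm emission) of a beta-lactamase reporter under a STAT-inducible element in ME-180 cervical carcinoma cells. Cells with compound receive 40 pM IL-6 for 5 h. Values are normalised to AC90 stimulation and AC90 JAK-inhibitor controls.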

The target of assay [4] is Glucocorticoid receptor (Homo sapiens) (UniProt P04150). The experiment in a line: GR-GFP Redistribution (AID 450;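 active means compounds whose dose series gives a full or clear partial fitted curve of increased nuclear translocation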; further: potency means the concentration at half of the fitted maximal effect). The note with it: U2OS GR-GFP nuclear translocation, laser cytometry, 2 h.
The target in assay [5] is Luciferin 4-monooxygenase (Photinus pyralis) (UniProt P08659). The experiment in a line: Biochemical firefly luciferase enzyme assay for NPC (AID 624030).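 Further: purified P. pyralis luciferase at 10 nM with luciferin and ATP substrate; 0% = DMSO and -100% = full luciferase inhibition by PTC124 control; nearly all actives have a fitted effect of over 70% in size.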 In outline: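 Direct inhibition of firefly luciferase enzyme (10 nM final, 50 mM Tris Acetate) assessed by luminescence within 5 minutes. Percent activity scaled between DMSO and PTC124 positive control, with concentration-effect curves classified by fit quality and response.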

Assay [6] can be described thus: qHTS for Inhibitors of the vitamin D receptor (VDR): Hit Validation using a Texas Red Assay (AID 602201). Further: potency means the concentration at half of the fitted maximal effect. Conditions: VDR coregulator binding, Texas Red fluorescence polarization; agonist-bound VDR ligand-binding domain. In outline:
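After a 2-hour room-temperature incubation, polarization of Texas-Red emission was read (Ex 595 nm/Em 615 nm). Final mix contained 7 nM Texas Red, 1.5 uM VDR-LBD and LG19078.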

Assay [7] addresses Tumor susceptibility gene 101 protein (Homo sapiens) (UniProt Q99816). Briefly: qHTS Assay for Iinhibitors of HIV-1 Budding by Blocking the Interaction of PTAP/TSG101: Hit Validation (AID 651600). Further: nearly all actives have a fitted effect of over 70% in size. Further: potency means the concentration at half of the fitted maximal effect. On activity change, negative = inhibition: on the % scale 0 is the no-effect control and ±100 the full control effect. In outline: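 Measuring PTAP–Tsg101 interaction by FP: protein at 10 uM and fluorescent peptide at 50 nM (final), buffer 10 mM HEPES pH 7.5 with 0.15 M NaCl, 3 mM EDTA, 0.1 mM TCEP, 0.01% Tween 20; 20 min incubation, r.t.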

Assay [8] concerns the target Phosphoglycerate kinase, glycosomal (Trypanosoma brucei brucei) (UniProt P07378). Briefly: qHTS for inhibitors of Phosphogylcerate Kinase: Hit Validation Screen (AID 686980). Further: potency means the concentration at half of the fitted maximal effect; nearly all actives have a fitted effect of over 65% in size. Conditions: TbPGK coupled GAPDH assay, Kinase-Glo luminescence. An outline of the steps: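 Recombinant glycosomal PGK reaction used 1,3-bisphosphoglycerate generated in-well by GAPDH (100nM final) in 100mM TEA pH 7.6, 5mM MgCl2, 0.01% Tween-20. After 60 minutes at room temperature, ATP was read by Kinase-Glo Plus luminescence end-point.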

The target in assay [9] is DNA polymerase iota (Homo sapiens) (UniProt Q9UNA4). Briefly: qHTS for Inhibitors of Polymerase Iota: Confirmatory Assay for Cherry-picked Compounds (AID 720496). Further: potency means the concentration at half of the fitted maximal effect. The note with it: Pol iota primer extension, TAMRA/BHQ fluorescence. In outline:
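Extension of a quenched TAMRA-reporter/BHQ-2-template DNA substrate (50 nM) by 10 nM Pol iota after 15 min compound preincubation. Strand-displacement fluorescence (525/598 nm) was read kinetically at 0 and 10 min. Buffer-only wells served as negative control.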

Assay [10] has as its target DNA polymerase kappa (Homo sapiens) (UniProt Q9UBT6). Briefly: qHTS for Inhibitors of Polymerase Kappa: Confirmatory Assay for Cherry-picked Compounds (AID 720501). Further: potency means the concentration at half of the fitted maximal effect. Conditions: purified Pol-kappa, fluorescent strand-displacement substrate. In outline: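 Strand-displacement fluorescence read-out: TAMRA reporter released from a BHQ-2-quenched template, measured at 525/598 nm over a 10 min kinetic window. Substrate was 50 nM final; enzyme was 10 nM Pol-kappa, preincubated 15 min at room temperature with compound.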

Assay [11] addresses DNA polymerase eta (Homo sapiens) (UniProt Q9Y253). The experiment in a line: qHTS for Inhibitors of Polymerase Eta: Confirmatory Assay for Cherry-picked Compounds (AID 720502). Further: potency means the concentration at half of the fitted maximal effect. Conditions: Pol eta primer extension, TAMRA/BHQ fluorescence, 10 min. An outline of the steps:
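Human Pol eta (10 nM) was preincubated with compounds for 15 min at room temperature before adding 50 nM (final) DNA substrate: primer plus TAMRA reporter strand annealed to a BHQ-2-labeled template. Fluorescence (ex 525/em 598 nm) was read at 0 and 10 min.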

A short description of assay [12]: qHTS Assay for Identifying Gametocytocidal Compounds (AID 743244).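 Further: on the % scale 0 is the no-effect control and ±100 the full control effect; actives lower the fluorescent signal which means gametocytes are killed.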 Conditions: P. falciparum 3D7 stage III-V gametocytes, alamarBlue, 72 h; max response: stronger effect = lower value. An outline of the steps:
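P. falciparum 3D7 stage III–V gametocytes (20,000 cells/well) were exposed to compounds for 72 h at 37 °C, 5% CO2. AlamarBlue was then added for 24 h; decreased resorufin fluorescence (Ex 525/Em 598 nm) indicated loss of viability.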

Assay [13] has as its target N-terminal Xaa-Pro-Lys N-methyltransferase 1 (Homo sapiens) (UniProt Q9BV86). The experiment in a line: Confirmatory qHTS for Inhibitors of N-terminal methyltransferase 1 (NTMT1): MTaseGlo Assay (AID 1645874). Further: potency means the concentration at half of the fitted maximal effect; nearly all actives have a fitted effect of over 65% in size. An outline of the steps:
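MTase-Glo luminescence measured SAH formed by 125 nM NTMT1 from 100 uM SAM and 1 uM SPKRIA peptide over 30 min at room temperature, following 15 min compound preincubation. Percent inhibition against no-enzyme and DMSO controls gave 4-parameter Hill fits.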

Assay [14] in a line: Primary qHTS for inhibitors of nuclear receptor binding SET domain protein 2 (NSD2) in an isogenic RCH-ACV NSD2 p.E1099K mutant (9B) (AID 1645876). Further: potency means the concentration at half of the fitted maximal effect; nearly all actives have a fitted effect of over 70% in size.
Assay [15] is described as follows: Primary qHTS for inhibitors of nuclear receptor binding SET domain protein 2 (NSD2) in an RCH-ACV wild type WT cells (2C) (AID 1645877). Further: potency means the concentration at half of the fitted maximal effect; nearly all actives have a fitted effect of over 70% in size.
Assay [16] addresses Catechol O-methyltransferase (Homo sapiens) (UniProt P21964). The experiment in a line: Confirmatory Screen for Target Class Profiling of Small Molecule Inhibitors of Methyltransferases (AID 1745852; calls by dose curve; further: potency means the concentration at half of the fitted maximal effect). Conditions: MTase-Glo luminescence, SAH detection, recombinant enzyme; measured here: COMT max response; stronger effect = lower value.
Assay [17] deals with Guanidinoacetate N-methyltransferase (Homo sapiens) (UniProt Q14353). The assay is described as above. The note with it: MTase-Glo luminescence, SAH detection, recombinant enzyme; activity change, negative = inhibition: at 57.3 µM (top of the series) unless noted.
Assay [18] has as its target Nicotinamide N-methyltransferase (Homo sapiens) (UniProt P40261). The assay is described as above. The note with it: MTase-Glo luminescence, SAH detection, recombinant enzyme; measured here: NNMT max response; stronger effect = lower value.
In assay [19] the target is Phenylethanolamine N-methyltransferase (Homo sapiens) (UniProt P11086). Described as above. The note with it: MTase-Glo luminescence, SAH detection, recombinant enzyme; measured here: PNMT max response; stronger effect = lower value.
A short description of assay [20]: qHTS drug screen for cell cycle checkpoint inhibitors in PARPi-resistant BRCA-mutant ovarian cancer cell lines. (AID 1963452; calls by dose curve). The note with it: PEO1/OlaR viability, CellTiter-Glo luminescence, 96 h, stronger effect = lower value. An outline of the steps: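 PEO1, PEO4 and PEO1/OlaR ovarian cancer cells, 600 per well, exposed 96 h at 37C to a dilution series. Viability read by CellTiter-Glo luminescence, normalized to DMSO and empty wells; activity summarized as Z-AUC.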

The nature of assay [21]: Viability counterscreen for antagonist of constitutive androstane receptor (CAR) against the NCATS DSHEA and TCM libraries (AID 1794837).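 Further: compound exposure lasted 24 h before viability reading; 0% is about no effect.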 In outline: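 Counterscreen performed in a 1536-well qHTS format using HepG2-CYP2B6-hCAR cells; samples titrated in the presence of 48 uM CITCO, with viability measured fluorometrically (405/540 nm) after 24 h.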
Assay [22] can be described thus: Viability counterscreen for agonist of constitutive androstane receptor (CAR) against the NCATS DSHEA and TCM libraries (AID 1794838). Further: 0% is about no effect. In outline:
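Multiplexed counterscreen: after 24 h compound exposure with 0.75 uM PK11195, HepG2-CYP2B6-hCAR viability was quantified fluorimetrically (CellTiter-Fluor, 405/540 nm) prior to the ONE-Glo luciferase read.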
Background: Counterscreens check selectivity or assay interference.

For assay [23], the target named is Nuclear receptor subfamily 1 group I member 3 (Homo sapiens) (UniProt Q14994). The experiment in a line: Primary qHTS for agonist of constitutive androstane receptor (CAR) against the NCATS DSHEA and TCM libraries (AID 1794839).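 Further: HepG2 cells expressing human CAR with a CYP2B6 reporter plus PK11195 antagonist; luciferase reporter luminescence read with ONE-Glo; 0% is about no effect.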 An outline of the steps: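 Concentration–response screen in HepG2-CYP2B6-hCAR cells under 0.75 µM PK11195; 24 h exposure; luminescent reporter signal with multiplexed fluorescent viability.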

[24] abbreviates: measured here: PEO1 parental Z-AUC.

Sequence of Cytochrome P450 2D6 (Homo sapiens) (P10635 whole entry, looked up): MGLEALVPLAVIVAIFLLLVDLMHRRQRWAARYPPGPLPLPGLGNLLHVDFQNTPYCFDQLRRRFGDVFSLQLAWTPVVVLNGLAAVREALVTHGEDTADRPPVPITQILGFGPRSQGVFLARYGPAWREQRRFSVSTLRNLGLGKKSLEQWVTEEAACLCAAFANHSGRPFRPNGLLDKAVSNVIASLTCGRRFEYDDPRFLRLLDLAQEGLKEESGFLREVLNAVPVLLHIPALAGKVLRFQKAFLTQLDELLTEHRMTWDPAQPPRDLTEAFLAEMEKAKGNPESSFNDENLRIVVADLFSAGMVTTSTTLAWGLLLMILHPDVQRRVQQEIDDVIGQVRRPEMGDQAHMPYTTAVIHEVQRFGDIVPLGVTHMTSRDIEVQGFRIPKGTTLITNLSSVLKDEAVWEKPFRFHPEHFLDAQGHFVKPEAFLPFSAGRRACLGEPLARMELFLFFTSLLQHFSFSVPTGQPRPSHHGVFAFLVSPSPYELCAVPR
Sequence of Cytochrome P450 2C9 (Homo sapiens) (P11712 whole entry, looked up): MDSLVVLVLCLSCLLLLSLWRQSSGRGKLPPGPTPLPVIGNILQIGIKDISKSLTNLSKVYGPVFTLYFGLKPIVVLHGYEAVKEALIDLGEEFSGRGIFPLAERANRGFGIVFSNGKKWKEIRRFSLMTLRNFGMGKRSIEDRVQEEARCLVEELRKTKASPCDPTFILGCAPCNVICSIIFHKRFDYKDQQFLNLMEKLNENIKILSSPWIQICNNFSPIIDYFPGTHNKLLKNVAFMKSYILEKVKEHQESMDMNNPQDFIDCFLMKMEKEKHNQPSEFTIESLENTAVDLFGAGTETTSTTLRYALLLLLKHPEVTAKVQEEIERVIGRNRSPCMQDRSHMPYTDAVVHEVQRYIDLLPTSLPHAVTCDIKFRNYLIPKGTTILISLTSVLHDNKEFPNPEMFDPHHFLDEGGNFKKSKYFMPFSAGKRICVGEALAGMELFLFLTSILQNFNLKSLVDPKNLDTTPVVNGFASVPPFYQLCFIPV
Sequence of Tumor susceptibility gene 101 protein (Homo sapiens) (Q99816 whole entry, looked up): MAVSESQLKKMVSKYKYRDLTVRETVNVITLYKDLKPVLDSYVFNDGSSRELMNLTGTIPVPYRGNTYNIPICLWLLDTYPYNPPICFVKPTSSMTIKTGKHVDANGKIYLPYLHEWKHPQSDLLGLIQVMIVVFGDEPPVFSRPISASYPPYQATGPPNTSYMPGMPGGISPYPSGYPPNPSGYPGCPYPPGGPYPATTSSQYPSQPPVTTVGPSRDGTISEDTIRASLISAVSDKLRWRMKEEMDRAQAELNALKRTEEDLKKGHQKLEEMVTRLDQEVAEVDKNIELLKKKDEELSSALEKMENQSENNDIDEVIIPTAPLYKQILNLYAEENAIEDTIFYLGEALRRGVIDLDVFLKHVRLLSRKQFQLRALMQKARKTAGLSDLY
Sequence of Nuclear receptor subfamily 1 group I member 3 (Homo sapiens) (Q14994 whole entry, looked up): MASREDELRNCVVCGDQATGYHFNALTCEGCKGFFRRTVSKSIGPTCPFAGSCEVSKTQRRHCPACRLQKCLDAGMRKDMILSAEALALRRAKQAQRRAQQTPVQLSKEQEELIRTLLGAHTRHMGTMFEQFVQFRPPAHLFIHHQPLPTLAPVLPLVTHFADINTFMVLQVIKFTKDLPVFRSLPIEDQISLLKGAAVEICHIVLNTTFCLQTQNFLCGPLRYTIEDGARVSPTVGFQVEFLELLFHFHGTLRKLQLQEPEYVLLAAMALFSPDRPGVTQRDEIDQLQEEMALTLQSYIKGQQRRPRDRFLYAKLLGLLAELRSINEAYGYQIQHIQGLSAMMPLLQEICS
Sequence of N-terminal Xaa-Pro-Lys N-methyltransferase 1 (Homo sapiens) (Q9BV86 whole entry, looked up): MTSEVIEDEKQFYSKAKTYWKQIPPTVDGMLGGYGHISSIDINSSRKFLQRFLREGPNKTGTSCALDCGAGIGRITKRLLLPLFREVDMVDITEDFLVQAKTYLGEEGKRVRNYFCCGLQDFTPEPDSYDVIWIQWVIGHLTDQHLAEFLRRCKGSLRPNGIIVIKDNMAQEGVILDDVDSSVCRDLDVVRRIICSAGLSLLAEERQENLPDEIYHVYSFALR
Sequence of Nicotinamide N-methyltransferase (Homo sapiens) (P40261 whole entry, looked up): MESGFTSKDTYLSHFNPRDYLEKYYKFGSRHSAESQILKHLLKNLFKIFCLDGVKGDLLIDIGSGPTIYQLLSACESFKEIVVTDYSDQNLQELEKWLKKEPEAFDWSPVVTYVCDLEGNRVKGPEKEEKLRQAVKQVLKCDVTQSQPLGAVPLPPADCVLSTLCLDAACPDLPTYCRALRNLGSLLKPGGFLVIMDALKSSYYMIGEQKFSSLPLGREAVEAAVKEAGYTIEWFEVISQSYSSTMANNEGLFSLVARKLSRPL
Sequence of DNA polymerase kappa (Homo sapiens) (Q9UBT6 whole entry, looked up): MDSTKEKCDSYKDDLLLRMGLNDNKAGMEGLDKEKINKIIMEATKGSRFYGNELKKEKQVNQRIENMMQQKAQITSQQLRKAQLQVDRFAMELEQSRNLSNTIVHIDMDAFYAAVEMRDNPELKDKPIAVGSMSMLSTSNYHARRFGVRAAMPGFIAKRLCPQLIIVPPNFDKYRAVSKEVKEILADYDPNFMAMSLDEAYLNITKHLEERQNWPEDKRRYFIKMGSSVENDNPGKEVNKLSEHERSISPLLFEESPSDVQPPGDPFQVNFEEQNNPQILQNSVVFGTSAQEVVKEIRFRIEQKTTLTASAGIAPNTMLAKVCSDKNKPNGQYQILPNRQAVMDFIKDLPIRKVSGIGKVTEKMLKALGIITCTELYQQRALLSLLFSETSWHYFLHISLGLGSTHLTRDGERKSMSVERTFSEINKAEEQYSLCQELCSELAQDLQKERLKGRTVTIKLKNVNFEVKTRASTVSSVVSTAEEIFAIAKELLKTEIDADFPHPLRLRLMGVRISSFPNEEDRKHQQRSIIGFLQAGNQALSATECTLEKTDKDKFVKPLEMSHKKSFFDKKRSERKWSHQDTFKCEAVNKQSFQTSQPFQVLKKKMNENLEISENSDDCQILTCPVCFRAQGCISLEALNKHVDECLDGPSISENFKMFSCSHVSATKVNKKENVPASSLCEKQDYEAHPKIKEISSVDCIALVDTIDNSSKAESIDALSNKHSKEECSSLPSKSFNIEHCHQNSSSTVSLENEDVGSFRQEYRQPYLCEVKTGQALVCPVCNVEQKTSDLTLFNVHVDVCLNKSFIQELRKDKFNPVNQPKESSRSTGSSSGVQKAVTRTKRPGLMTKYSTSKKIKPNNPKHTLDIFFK
Sequence of DNA polymerase iota (Homo sapiens) (Q9UNA4 whole entry, looked up): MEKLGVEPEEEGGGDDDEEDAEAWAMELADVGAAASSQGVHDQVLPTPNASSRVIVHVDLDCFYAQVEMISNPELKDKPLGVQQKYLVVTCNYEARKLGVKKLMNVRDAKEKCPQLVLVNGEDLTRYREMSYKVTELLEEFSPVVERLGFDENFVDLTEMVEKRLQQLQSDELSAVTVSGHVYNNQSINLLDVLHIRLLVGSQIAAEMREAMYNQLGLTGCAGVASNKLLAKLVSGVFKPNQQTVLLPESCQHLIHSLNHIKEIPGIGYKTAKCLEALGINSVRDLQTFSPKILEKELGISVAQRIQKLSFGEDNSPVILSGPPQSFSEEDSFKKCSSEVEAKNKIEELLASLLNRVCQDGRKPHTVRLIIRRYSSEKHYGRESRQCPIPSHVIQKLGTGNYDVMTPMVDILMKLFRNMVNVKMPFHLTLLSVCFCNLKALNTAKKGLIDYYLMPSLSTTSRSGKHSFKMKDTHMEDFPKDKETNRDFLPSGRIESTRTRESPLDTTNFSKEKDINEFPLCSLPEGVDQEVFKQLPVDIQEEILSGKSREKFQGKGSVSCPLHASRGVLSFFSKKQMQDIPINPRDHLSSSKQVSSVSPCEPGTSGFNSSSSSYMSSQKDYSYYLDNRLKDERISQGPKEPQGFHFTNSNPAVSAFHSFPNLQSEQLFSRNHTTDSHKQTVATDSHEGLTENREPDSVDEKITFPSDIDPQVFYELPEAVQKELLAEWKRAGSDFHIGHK
Sequence of DNA polymerase eta (Homo sapiens) (Q9Y253 whole entry, looked up): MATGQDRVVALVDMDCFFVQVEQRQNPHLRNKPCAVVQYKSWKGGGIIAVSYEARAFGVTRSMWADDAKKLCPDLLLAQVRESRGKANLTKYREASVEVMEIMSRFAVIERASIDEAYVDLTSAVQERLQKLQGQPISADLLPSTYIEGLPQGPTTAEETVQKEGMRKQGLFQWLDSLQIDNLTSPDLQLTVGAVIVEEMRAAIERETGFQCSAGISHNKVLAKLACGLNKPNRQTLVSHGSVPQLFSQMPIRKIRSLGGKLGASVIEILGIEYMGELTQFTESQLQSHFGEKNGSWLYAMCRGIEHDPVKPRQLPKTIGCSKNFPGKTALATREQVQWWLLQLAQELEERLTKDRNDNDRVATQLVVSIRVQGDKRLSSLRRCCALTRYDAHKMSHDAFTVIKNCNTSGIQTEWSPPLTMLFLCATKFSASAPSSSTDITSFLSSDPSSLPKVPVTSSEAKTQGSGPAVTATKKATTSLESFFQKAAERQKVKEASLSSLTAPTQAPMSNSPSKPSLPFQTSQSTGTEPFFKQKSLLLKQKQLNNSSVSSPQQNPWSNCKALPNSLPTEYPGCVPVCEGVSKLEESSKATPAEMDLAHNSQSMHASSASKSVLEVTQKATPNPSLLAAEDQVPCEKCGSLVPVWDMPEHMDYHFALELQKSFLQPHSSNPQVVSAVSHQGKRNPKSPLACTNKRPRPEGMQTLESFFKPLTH
Sequence of Phenylethanolamine N-methyltransferase (Homo sapiens) (P11086 whole entry, looked up): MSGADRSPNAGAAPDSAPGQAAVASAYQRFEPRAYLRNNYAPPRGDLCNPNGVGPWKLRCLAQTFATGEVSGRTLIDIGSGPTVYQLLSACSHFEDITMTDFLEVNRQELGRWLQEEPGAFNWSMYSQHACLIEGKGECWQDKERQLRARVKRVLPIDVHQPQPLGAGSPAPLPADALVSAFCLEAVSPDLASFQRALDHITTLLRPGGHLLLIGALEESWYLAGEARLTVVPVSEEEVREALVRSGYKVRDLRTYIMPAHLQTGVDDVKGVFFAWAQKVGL

As to `COc1cccc(C(=O)NC(c2ccc(Cl)cc2)c2cc(Cl)c3cccnc3c2O)c1` (stereo not given), the Potency result in [1] was “inactive”. In addition, the Potency in assay [2] was 23.9 µM (active).

Regarding `COc1ccc2c(c1)CCc1sc(NC(=O)c3cccc(Br)c3)nc1-2`, the Potency result in assay [1] was “inactive”. In assay [2], the Potency is 5.35 µM (active).

`NS(=O)(=O)c1ccc(Cc2c(-c3cccc(-c4ccccc4)c3)nn(-c3nc(C(=O)O)cs3)c2C2CC2)cc1`: the Potency was 21.3 µM (active) in assay [1] and 23.9 µM (active) in assay [2].

As for `COc1ccc(Cn2c(SCc3ccc(C(=O)NC4CCCC4)cc3)nc3ccncc32)cc1`, the Potency in [1] is 6.01 µM (active); in assay [2] it was 0.674 µM (active).

Regarding `O=C(CSc1nccn1Cc1ccc(F)cc1)Nc1nc2ccccc2s1`, the results for the Potency in assay [1] and in assay [2] were 10.7 µM (active) and 7.56 µM (active), respectively.

Turning to `O=C(CSc1nc2ccsc2c(=O)n1Cc1ccccc1F)NCc1ccccc1Cl`, the Potency in assay [1] was 2.68 µM (active); in assay [2] it was 1.51 µM (active).

In the case of `Cc1ccc(-n2ncc3c(NCCCn4ccnc4)ncnc32)cc1Cl`, the Potency in assay [1] was 3.79 µM (active); in assay [2] it was 0.601 µM (active).

Turning to `C[C@@H]1C[C@H]2[C@@H]3C[C@H](F)C4=CC(=O)C=C[C@]4(C)[C@@]3(F)[C@@H](O)C[C@]2(C)[C@@]1(O)C(=O)COC(=O)C(C)(C)C`, the outcome in assay [3] was “inactive”. Also, the Potency in assay [4] was 0.00124 µM (active). For the same molecule, the Potency entry in assay [5] is “inactive”.

Take `Cc1ccnc(NC(c2cc(C)ccc2O)c2ccc3cccnc3c2O)c1` (stereo not given): in [6], the Potency is 28.2 µM (active).

For the molecule `Cc1ccc2c(c1)-c1c(c(C(=O)N3CCN(c4cc(C)ccc4C)CC3)nn1C)CS2`, the Potency in assay [7] is 18.3 µM (active).

Regarding `COc1ccc(OC)c(/C=C(\C#N)c2nc3ccccc3c(=O)[nH]2)c1`, the Potency result in [7] is “inactive”.

For the molecule `C=CC1=C(C(=O)O)N2C(=O)[C@@H](NC(=O)/C(=N\OCC(=O)O)c3csc(N)n3)[C@H]2SC1`, the Potency in assay [8] is 4.11 µM (active); in [9], 7.52 µM (active); in assay [10], 4.74 µM (active); in assay [11], 19 µM (active).

Turning to `CC[C@H]1OC(=O)[C@H](C)[C@@H](O[C@H]2C[C@@](C)(OC)[C@@H](O)[C@H](C)O2)[C@H](C)[C@@H](O[C@@H]2O[C@H](C)C[C@H](N(C)C)[C@H]2O)[C@](C)(OC)C[C@@H](C)C(=O)[C@H](C)[C@@H](O)[C@]1(C)O`, the max response in assay [12] is -5.34% (inactive).

Take `O=C(Nc1cccc(Cl)c1)c1c(NC(=O)C(F)(F)F)sc2c1CCCC2`: in assay [13], the Potency was 5.4 µM (active).

As for `O=C(CSc1nc(-c2ccc(F)cc2)nc2c1Cc1ccccc1O2)Nc1cccc(C(=O)O)c1`, the Potency in assay [13] was 6.02 µM (active).

Turning to `Nc1nc(Nc2ccc3c(c2)CC[C@@H](N2CCCC2)CC3)nn1-c1cc2c(nn1)-c1ccccc1CCC2`, the results for the Potency in assay [14], in assay [15] and in [17] were 2.63 µM (active), 3.32 µM (active) and 24.1 µM (active), respectively. Besides, the figures for the activity in assay [16], in assay [18] and in [19] were -19.2%, -19.6% and -24%, respectively. The results for the Z-AUC in assay [20], in [20] (setting [24]) and in [20] (measured here: PEO4 Z-AUC) were 0.211 (inactive), -0.494 and -0.517, respectively.

For the molecule `C=C(C)[C@H]1CC=C(C)CC1`, the outcome in assay [21], in assay [22] and in assay [23] was “inactive” throughout.

Consider `CCC(/C=C/[C@@H](C)[C@H]1CCC2C3CC=C4C[C@@H](O)CC[C@]4(C)C3CC[C@@]21C)C(C)C` (stereo not given in full), for which the outcome in [21], in assay [22] and in assay [23] was “inactive” throughout.

For `CN[C@@H](C)C(=O)N[C@H](C(=O)N1CCC[C@H]1c1nc(C(=O)c2ccc(F)cc2)cs1)C1CCCCC1`, the values for the Z-AUC in assay [20], in [20] (setting [24]) and in [20] (measured here: PEO4 Z-AUC) were -0.196 (inactive), -0.329 and -0.73, respectively.
